RN4220 kill: growth inhibition of S. aureus RN4220, primary screen, OD600 | 16 h | inhibition, % (concentration not given with the values) | hit rate 0.33% among 330,000; in the data active = inhibition above about 85%
Mtb bLac sens: beta-lactam sensitization of Mtb H37Rv, H37Rv; M. tuberculosis H37Rv growth with meropenem, percent inhibition; inhibition, % at 25 µM; hit rate 0.27% among 330,000; call rule not given here;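 also: growth measured after seven days incubation then overnight dye step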
BH1578 lux ind: inducers of Vibrio cholerae quorum light production without autoinducers, primary screen, BH1578 luxS cqsA deficient, single point; V. cholerae BH1578 lux reporter, luminescence, 6 h; activation, % at 18.7 µM; hit rate 0.16% among 350,000; in the data active = activation mostly above about 9.7%, no sharp cut-off; inconclusive = no clear call, values can overlap the other calls; inactive = mostly below about 3.7%
PfHsp40 rescue: rescue of yeast from PfHsp40 toxicity, primary screen, S. cerevisiae, ATP luminescence | S. cerevisiae expressing PfHsp40, growth rescue | growth rescue, % at 12.5 µM | hit rate 0.68% among 340,000; in the data active = growth rescue above about 28%, passing the limit was not always enough; inconclusive = no clear call, values can overlap the other calls;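 also: yeast W303a lacking pdr1 and pdr3 grown in galactose medium; growth measured after three days at 30 °C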
ugtP null kill: growth inhibition of ugtP-null S. aureus, primary screen, RN4220 ugtP deletion, OD600 | 16 h | growth inhibition, % (test concentration not listed) | hit rate 0.54% among 330,000 | AID 1259309, 2017; in the data active = growth inhibition above about 68%
Each line names hits and unclear results; the compound was inactive in the other large screens. Shown are actives, neighbours in structure and some others; about 1.2% of the full set was active somewhere.

COc1ccccc1C(=O)NC(=S)NNC(=O)c1sc2ccccc2c1Cl	RN4220 kill 99.6, ugtP null kill 98.5
CCC(=O)c1ccc(OCC(=O)Nc2nc(-c3cccnc3)cs2)cc1	none
Cc1cccc(-n2c(/C=C/c3ccc([N+](=O)[O-])o3)nc3ccccc3c2=O)c1	ugtP null kill 99
Cc1nc2ccc(C(C(F)(F)F)(C(F)(F)F)C(F)(F)F)cc2[nH]1	PfHsp40 rescue 241
CC(=O)OCC1=C(C(=O)O)N2C(=O)C(NC(=O)Cn3nc(C(F)F)c(Cl)c3C)C2SC1 (stereo unspecified)	RN4220 kill 99, ugtP null kill 96
Oc1ccccc1-c1nc2c3ccccc3c3ccccc3c2[nH]1	RN4220 kill 100, ugtP null kill 98
CNC(=O)c1sc(-c2ccc(Cl)cc2)nc1C	none
CCCOc1ccc(CCCN=C(N)N)cc1Cl	ugtP null kill 101 (no result: PfHsp40 rescue)
CN(C(=O)CSc1nnc(-c2ccc(F)cc2)n1C)C1CCS(=O)(=O)C1 (stereo unspecified)	none
CCCCN1CC(=O)N2C3c4cc(Br)ccc4OCC3C(C(=O)OCC)[C@]2(C)C1=O (stereo partly specified)	none (no result: Mtb bLac sens, BH1578 lux ind, PfHsp40 rescue)
CC(C)C(C(=O)O)N(Cc1cccc(CN(C(C(=O)O)C(C)C)S(C)(=O)=O)c1)S(C)(=O)=O (stereo unspecified)	none (no result: Mtb bLac sens, BH1578 lux ind, PfHsp40 rescue)
CC(NC(=O)c1ncn(C)c1C(=O)NC(C)c1ccccc1)c1ccccc1 (stereo unspecified)	none (no result: Mtb bLac sens, BH1578 lux ind, PfHsp40 rescue)
CCCC(C(=O)NCCO)=C1c2ccccc2C(=O)N1c1ccccc1	none (no result: Mtb bLac sens, BH1578 lux ind, PfHsp40 rescue)
COC(=O)C1=C(c2cccc(OC)c2OC)CC2CCC1N2C(=O)NCc1ccccc1 (stereo unspecified)	none (no result: Mtb bLac sens, BH1578 lux ind, PfHsp40 rescue)
CCN1C(=O)C2C(c3ccc(-c4ccc(C(C)=O)cc4)cc3)N3CCCC[C@@]3(C(=O)OC)C2C1=O (stereo partly specified)	none (no result: Mtb bLac sens, BH1578 lux ind, PfHsp40 rescue)
CC(=O)NC(c1cccc([N+](=O)[O-])c1)c1ccc2cccnc2c1O (stereo unspecified)	PfHsp40 rescue 194 (no result: RN4220 kill, ugtP null kill)
CCCCCC(=O)NC(=S)Nc1ccc(NC(=O)c2ccco2)cc1	ugtP null kill 88
CC(C)COc1ccc(Cc2cnc(N)nc2N)cc1	ugtP null kill 97
CC1CN(C(C)CO)C(=O)c2cc(NC(=O)Cn3cnnn3)ccc2OC1CN(C)Cc1ccncc1 (stereo unspecified)	none (no result: Mtb bLac sens, BH1578 lux ind, PfHsp40 rescue)
O=C(NC(=S)Nc1ccc(NC(=O)c2ccco2)cc1)c1ccccc1	none
O=C(CNc1ccc2c(c1)OCO2)NN=Cc1cn(Cc2ccccc2)c2ccccc12	none (no result: Mtb bLac sens, BH1578 lux ind, PfHsp40 rescue)
Oc1ccc(C=NNC(=S)NCc2ccco2)cc1	none (no result: Mtb bLac sens, BH1578 lux ind, PfHsp40 rescue)
CCC(C)C(Nc1ccc(C(=O)OC)cc1[N+](=O)[O-])C(=O)OC (stereo unspecified)	none
Cc1[nH][nH]c(=O)c1C(c1c(C)[nH][nH]c1=O)c1cn(Cc2cccc3ccccc23)c2ccccc12	ugtP null kill 94
Cc1cccc(NC(=S)NNC(=O)c2csc3c2CCC(C)C3)c1 (stereo unspecified)	PfHsp40 rescue 104.5
COc1c(N2CCN(C(=S)NCc3ccccc3)C(C)C2)c(F)cc2c(=O)c(C(=O)O)cn(C3CC3)c12 (stereo unspecified)	RN4220 kill 100, PfHsp40 rescue inconclusive, ugtP null kill 100
CCOC(=O)C(=NNc1ccccc1)c1csc(Nc2ccccc2)n1	RN4220 kill 92.2, ugtP null kill 93.2 (no result: Mtb bLac sens, BH1578 lux ind, PfHsp40 rescue)
O=C1c2ccccc2NC(c2ccc(Br)o2)N1O (stereo unspecified)	none
O=c1c2ccccc2nc(/C=C/c2ccc([N+](=O)[O-])o2)n1-c1ccc(O)cc1	RN4220 kill 99, ugtP null kill 100 (no result: Mtb bLac sens)
O=C(CSc1ccccc1Cl)N1CCC(c2nc3ccccc3s2)CC1	RN4220 kill 96, ugtP null kill 97
Cc1cccc(C(NC(=O)OC(C)(C)C)C(=O)OC(C)(C)C)c1 (stereo unspecified)	none (no result: Mtb bLac sens, BH1578 lux ind, PfHsp40 rescue)
c1csc(-c2nc3c4ccccc4c4ccccc4c3[nH]2)c1	ugtP null kill 90
Clc1ccc(CCC(Cn2ccnc2)Sc2c(Cl)cccc2Cl)cc1 (stereo unspecified)	RN4220 kill 99, PfHsp40 rescue 120, ugtP null kill 98
CCn1c(=O)c(CCC(=O)N2CCN(c3ccccn3)CC2)c(C)c2c(C)nn(-c3ccccc3)c21	PfHsp40 rescue 45
C#CCOCCOCCOCCNc1nc(N2CCN(C(=O)C(CCC(=O)O)n3cc(C(N)CCCCN)nn3)CC2)nc(N2CCN(C(=O)C(C(C)O)n3cc(C(N)CCCCN)nn3)CC2)n1 (stereo unspecified)	none (no result: Mtb bLac sens, BH1578 lux ind, PfHsp40 rescue)
Cc1nc(SCC(=O)Nc2ccc3c(c2)OCCO3)c2oc3ccccc3c2n1	ugtP null kill 90
Oc1c(C(c2ccccn2)N2CCC(Cc3ccccc3)CC2)cc(Cl)c2cccnc12 (stereo unspecified)	RN4220 kill 93, ugtP null kill 88 (no result: BH1578 lux ind, PfHsp40 rescue)
COc1ccc(C(=O)Nc2nnc(C3=COCCO3)o2)cc1	Mtb bLac sens inconclusive
CCCCCCCCCC[n+]1cccc2c3ccccc3ccc21	RN4220 kill 100, PfHsp40 rescue 133, ugtP null kill 100 (no result: Mtb bLac sens)
CC(C)CC(NC(=O)c1[nH]cnc1C(=O)NC(C)c1ccccc1)C(=O)OCc1ccccc1 (stereo unspecified)	none (no result: Mtb bLac sens, BH1578 lux ind, PfHsp40 rescue)
Cc1ccc(CSc2ncnc3onc(C)c23)cc1	PfHsp40 rescue 70
COc1ccc(NC(=O)Cc2ccc(-c3ccccc3)cc2)cn1	PfHsp40 rescue 85.9
CC1=C(C(=O)O)N2C(=O)C(NC(=O)CCCC(=O)O)C2SC1 (stereo unspecified)	none

Screening results from PubChem BioAssay.
